Test results taken from PubChem BioAssay (NCI).
The panel holds about 83,000 compounds, 20% with a hit somewhere; the sample as a whole holds those more often.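 Growth was measured after 48 h exposure to one concentration of compound in 96-well plates. Values under 10 count as active.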 Values without a mark were called inactive. Calls of active or inactive are those of the source.

System: LOX IMVI melanoma
Test: NCI-60 one-dose screen, 48 h (100 = growth as untreated, 0 = no growth, -100 = all killed)
Conditions: 10 µM unless noted
Procedure: Growth inhibition of the LOX IMVI human tumor cell line is measured as a screen for anti-cancer activity. Cells are grown in 96 well plates and exposed to the test compound for 48 hours. Compounds are tested at a single concentration, which is 10^-5 M for most compounds. The reported endpoint is percent growth (GI% or GIPRCNT), where numbers from 0 - 100% represent growth inhibition, and numbers from -100% - 0 represent cell death. For example, a value of 40 represents 60% growth inhibition. A value of 0 means no net growth occurred over the course of the experiment. A value of -40 indicates 40% of cells at the beginning of the experiment died by the end of the experiment. A value of -100 means all cells are dead at the end of the experiment.
NCI-60 Human Tumor Cell Lines Screen was performed using the standard one-dose NCI protocol, which is described in more detail at https://dtp.cancer.gov/discovery_development/nci-60/default.htm.
Compounds with GIPRCNT values below 10 were considered active. Activity score was based on GIPRCNT using the following formula: […]
Score is 0 for GIPRCNT values of 100 or above, 50 for GIPRCNT values of 0, and 100 for GIPRCNT values of -100.

| SMILES | growth |
| --- | --- |
| O=C1C2=C(C(=O)c3c(O)cccc31)C(c1ccco1)c1sc(=O)[nH]c1S2 (stereo not given) | -2.86% (active) |
| OC1CCN(CCCOc2c3ccccc3nc3c2oc2ccc(Cl)cc23)CC1 | -73.8% (active) |
| CS(=O)(=O)c1ccc(-c2nc3ccccn3c2/C=N/Nc2nc(-c3ccc(Br)cc3)cs2)cc1 | 112% |
| CC(C)(C)Nc1nc2c(OCCc3ccccc3)cccn2c1-c1cccc(F)c1 | -83.1% (active) |
| CSCCC(C(=O)O)N1C(=O)/C(=C/c2ccc(O)c(O)c2)SC1=S (stereo not given) | 103% |
| CN(C)S(=O)(=O)c1oc(-c2ccccc2)nc1C#N | -80.7% (active) |
| [Cl][Ru].c1ccc(-c2cccc(-c3ccccn3)n2)nc1.c1ccc(-c2ccnc3c2ccc2c(-c4ccccc4)ccnc23)cc1 | 37.4% |
| Nc1cc(-c2c[nH]c3ccc(F)cc23)nc2cc(-c3c[nH]c4ccc(F)cc34)nn12 | -18.8% (active) |
| CNC(=O)c1cc(-c2ccc(NC(=O)Nc3ccc(N4CCN(C)CC4)c(C(F)(F)F)c3)cc2)nc2cccnc12 | -92.5% (active) |
| O=C(CN1CCOCC1)NNc1ncnc2ccccc12 | 9.78% (active) |
| N#Cc1c(-c2ccc(F)cc2)nc2c(C#N)c(Nc3ccccc3)nn2c1N | 99.8% |
| N#Cc1c(-c2ccc(Cl)cc2)nc(SCc2ccc(F)cc2)nc1N1CCNCC1 | -59.2% (active) |
| C=CCSc1ccc2c(c1)C(N1CCNCC1)=Nc1ccccc1O2 | 51.5% [8.25 µM] |
| Cn1cc(-c2cc(N)n3nc(-c4cn(C)c5ccc(Br)cc45)cc3n2)c2cc(Br)ccc21 | 6.31% (active) |
| CC(=O)Nc1cc(F)cc(-c2ccc3[nH]cc(-c4ccccc4)c3n2)c1 | -62.4% (active) |
| CCOC(=O)c1csc(NC(=O)CSc2nc3sc4c(c3c(=O)n2-c2ccc(Cl)cc2)CCCC4)n1 | 56.5% |
| CN1CCN(Cc2ccc(NC(=O)c3cncc(C#Cc4cnc5ccc(N6CCSCC6)nn45)c3)cc2C(F)(F)F)CC1 | -89.8% (active) |
| O=C(CSc1nnc(-c2ccc3nc(-c4ccc(Cl)cc4)[nH]c3c2)o1)Nc1ccc(C(=O)/C=C/c2ccc(Cl)cc2)cc1 | -24.2% (active) |
| Cc1ccc(C(=O)Nc2cccc(C(F)(F)F)c2)cc1Nc1nc(-c2cnccn2)nc2c1cnn2C | 62.3% |
| CN(C)c1ccc(/C=c2\sc3nc4ccccc4n3c2=O)cc1 | 118% |

| SMILES | growth |
| --- | --- |
| COc1ccc(N/N=C/c2c(-c3ccc(S(C)(=O)=O)cc3)nc3ccccn23)cc1 | 16.6% |
| Clc1ccc2c(NCCCn3ccnc3)c3oc4ccccc4c3nc2c1 | 14.4% |
| CC(=O)Oc1ccccc1C(=O)Nc1cc(C(C)C)ccc1C | 12.4% |
| CC(C)(C)Nc1nc2c(OCCc3ccccc3)cccn2c1-c1ccc(O)cc1 | 34.9% |
| CN(C)c1ccc(-c2c(NC(C)(C)C)nc3c(OCCc4ccccc4)cccn23)cc1 | 11.5% |
| O=C(CCN1C(=O)/C(=C/c2ccccc2)SC1=S)N1CCOCC1 | 0.309% (active) |
| COc1ccc(-c2nc3ccc(-c4nnc(SCC(=O)Nc5ccc(C(=O)/C=C/c6ccc(Cl)cc6)cc5)o4)cc3[nH]2)cc1OC | 3.17% (active) |
| N#Cc1nc(-c2ccccc2)oc1S(=O)(=O)N1CCCCC1 | -82.5% (active) |
| O=C(O)CCCCCN1C(=O)/C(=C/c2ccc(O)c(O)c2)SC1=S | 108% |
| N#Cc1nc(-c2ccccc2)oc1N1CCC(CO)C1 (stereo not given) | 88.2% |
| NC(=O)c1cc(-c2ccc3ncnc(N4CCc5cc(F)c(Cl)cc54)c3c2)cnc1N | 24% |
| CN1CCN(Cc2ccc(NC(=O)c3cncc(C#Cc4cnc5[nH]ncc5c4)c3)cc2C(F)(F)F)CC1 | 2.34% (active) |
| COc1cccc(COc2ccc(/C=C3/C(=O)Nc4cc(Cl)ccc43)cc2)c1 | 97.9% |
| COc1ccc(/C=C/C(=O)c2ccc(NC(=O)CSc3nnc(-c4ccc5nc(-c6ccc(Cl)cc6)[nH]c5c4)o3)cc2)cc1 | 6.79% (active) |
| Cc1sc2c(c1C)c(=O)nc1c(-c3nc(-c4ccc(F)cc4)no3)n[nH]n12 | 93.7% |
| Clc1ccc2oc3c(NCCCn4ccnc4)c4ccccc4nc3c2c1 | -72.1% (active) |
| O=C1c2c(c3c4cccnc4[nH]c3c3ccc4ccccc4c23)C(=O)N1CCO | 51.7% |
| N/C(=N\c1nc2c(Cl)cc(Cl)cc2s1)C(Cl)(Cl)Cl | 1.92% (active) |
| O=C1/C(=C/C2=Cc3ccccc3OC2)SC(=S)N1c1ccc(F)cc1 | 92.5% |
| O=C1Nc2cc(Cl)ccc2/C1=C\c1ccc(OCc2ccc(Br)cc2F)cc1 | -92.8% (active) |
